From PubChem BioAssay AID463165 (Johns Hopkins Ion Channel Center, 2010)
The whole screen tested about 310,000 compounds, of which about 1,400 (0.45%) were called active.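 Rule for the calls: active = B-score, a plate-corrected calcium signal, over three deviations above library mean, with baseline fluorescence within five deviations of library mean; inactive = the rest.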 What follows is part of a selection rich in actives, with near analogues and random picks from the rest.

Each molecule was assayed against Regulator of G-protein signaling 4 (Homo sapiens) (UniProt P49798) (assay: blockers of RGS4 function in M3R calcium signaling – cell-based, HEK293 M3R inducible RGS4, calcium flux, primary screen (AID 463165;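 note: RGS4 expression induced by doxycycline in cells with stable M3 receptor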;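 for B-score: B-score is computed from the integrated fluorescence ratio over baseline after carbachol; higher B-score means a larger calcium signal and so more RGS4 inhibition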)). Conditions: Fluo-4 calcium flux, at 10 µM, triggered by carbachol at its EC20; hits give high values.
Sequence of Regulator of G-protein signaling 4 (Homo sapiens) (P49798 whole entry, looked up): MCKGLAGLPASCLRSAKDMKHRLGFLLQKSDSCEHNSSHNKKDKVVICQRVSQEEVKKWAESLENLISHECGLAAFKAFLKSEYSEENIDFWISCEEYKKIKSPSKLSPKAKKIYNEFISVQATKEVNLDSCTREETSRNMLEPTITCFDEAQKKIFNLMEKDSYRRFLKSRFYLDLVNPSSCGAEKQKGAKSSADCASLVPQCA

Row | SMILES | B-score
1 | CN(C)c1ccc(/C=C/C(=O)c2ccc(C(C)(C)C)cc2)cc1[N+](=O)[O-] | inactive
2 | CC(CC(=O)C1C(C)C=CCC1(C)C)NNC(N)=O (configuration not stated) | inactive
3 | COc1cc(/C=N/NC(=O)c2cccnc2)ccc1OC(=O)c1cccc(Br)c1 | inactive
4 | COc1cccc(N2CC(C(=O)NCc3n[nH]c(=O)c4ccccc34)CC2=O)c1 (configuration not stated) | inactive
5 | COc1ccccc1CN(C)C(=O)C1(c2ccc(Cl)cc2)CC1 | inactive
6 | Cc1ccnc(NS(=O)(=O)c2ccc(NC(=O)c3oc4ccc(F)cc4c3C)cc2)n1 | inactive
7 | COc1ccc(C(=O)CSc2nc(C)cc(C)n2)cc1[N+](=O)[O-] | inactive
8 | O=C(c1n[nH]c2c1CCC2)N1CCCC(Nc2cccc(F)c2)C1 (configuration not stated) | inactive
9 | O=C(O)CCCCCCCCc1cn(CN2C(=O)c3ccccc3C2=O)nn1 | inactive
10 | COc1ccc(S(=O)(=O)Nc2ccc(O)c(Sc3nc4ccccc4s3)c2)cc1 | 5.99 (active)
11 | CC(=O)Nc1ccc(Nc2c([N+](=O)[O-])cc(S(C)(=O)=O)cc2[N+](=O)[O-])cc1 | inactive
12 | Oc1ccc(Br)cc1/C=N/Nc1ccccn1 | inactive
13 | O=C(CSCc1ccccc1)Nc1ccccc1 | inactive
14 | Cc1ccc(-c2csc(NC(=O)C3=COCCO3)n2)cc1C | 9.56 (active)
15 | O=C(Nc1cccc(Cl)c1)OCc1ccccn1 | inactive
16 | O=C1NC(c2cccc(Cl)c2)Nc2ccccc21 (configuration not stated) | inactive
17 | Cc1c(NC(=O)c2coc(=O)c(Br)c2)c(=O)n(-c2ccccc2)n1C | 8.99 (active)
18 | Cc1cc(=O)oc2cc(OC(C)C(=O)Nc3ccc(N4CCOCC4)cc3)ccc12 (configuration not stated) | inactive
19 | Cc1ccc(C)c(Cn2nnc3c(=O)[nH]c(C(=O)Nc4ccc(F)cc4)nc32)c1 | 7.87 (active)
20 | O=c1c2cc([N+](=O)[O-])ccc2nc2n1CCC2 | inactive
21 | O=S(=O)(Nc1ccc2[nH]ncc2c1)c1ccccc1Cl | inactive
22 | CCOC(=O)c1ccccc1NC(=O)COC(=O)CCC(=O)N1CCOCC1 | inactive
23 | O=C(/C=C/c1cccc([N+](=O)[O-])c1)N1CCN(Cc2ccccc2)CC1 | inactive

Row | SMILES | B-score
24 | N#Cc1ccc(/C=C2\CCn3c2nc2cc(C(=O)O)ccc2c3=O)cc1 | inactive
25 | CCn1c(O)c2ccc(C(=O)N=NC(=O)c3cccnc3)cc2c1O | inactive
26 | CCOc1cc2[nH]c(=S)n(Cc3ccc(C(=O)N4CCN(C)CC4)cc3)c(=O)c2cc1OCC | inactive
27 | CC(=O)NCC(O)c1ccc([N+](=O)[O-])cc1 (configuration not stated) | inactive
28 | COc1ccccc1N1CCN(S(=O)(=O)CCNC(=O)c2ccc(OC(C)C)cc2)CC1 | inactive
29 | CCCCCN(C(=O)CCC(=O)OCC(=O)NC1CCC(C)CC1)c1c(N)n(CCCC)c(=O)[nH]c1=O (configuration not stated) | inactive
30 | Cc1ccc(-n2c(SCC(=O)N3CCC(C(=O)O)CC3)nc3ccccc3c2=O)cc1C | inactive
31 | Cc1cc(C)nc(S/C=C/C(=O)c2ccccc2)n1 | 10.7 (active)
32 | Cc1ccc(C(=O)/C=C/c2c(C)nn(-c3ccccc3)c2Cl)cc1 | inactive
33 | CCN(CC)S(=O)(=O)c1ccc(N2CC(C(=O)NCc3cccnc3)CC2=O)cc1 (configuration not stated) | inactive
34 | CC(C)=N/N=C1/NC(=O)C(Cc2ccccc2)S1 (configuration not stated) | inactive
35 | Oc1ccccc1/C=N/n1c(-c2cccs2)n[nH]c1=S | inactive
36 | CCC(c1nnnn1Cc1ccco1)N(CCc1ccccc1)Cc1cc2cccc(C)c2[nH]c1=O (configuration not stated) | inactive
37 | C=CCSc1nc2c(c(=O)[nH]1)C(C(C)C)C(C#N)=C(N)O2 (configuration not stated) | 7.64 (active)
38 | O=C(NCc1cccs1)c1ccc(CS(=O)Cc2ccccc2Cl)o1 (configuration not stated) | inactive
39 | CCCN(CCC)S(=O)(=O)c1ccc(C(=O)N2CC3CCC(CC3)C2)cc1 | inactive
40 | C=CC(COCc1ccccc1)N(Cc1ccccc1)S(=O)(=O)c1ccccc1Br (configuration not stated) | inactive
41 | O=C1C(=O)N(c2ccccc2)c2ccccc21 | inactive
42 | O=C1NCC(=O)N(Cc2ccccc2)/C1=C/c1ccccc1 | inactive
43 | CC(C)OCCCNC(=O)CN1C(=O)/C(=C/c2ccccc2F)Oc2ccccc21 | inactive
44 | COc1cc(/C=C2\SC(=O)NC2=O)ccc1OCc1ccc(Cl)nc1 | inactive
45 | O=C(OCc1ccc([N+](=O)[O-])cc1)C1CC(=O)N(Cc2ccccc2Cl)C1 (configuration not stated) | inactive
46 | O=C(CCN1CCc2ccccc2C(O)(c2ccccc2)C1)c1ccc2c(c1)OCCO2 (configuration not stated) | 8.45 (active)

Row | SMILES | B-score
47 | Cc1cccc(CN2CCN(Cc3cnn(-c4ccccc4F)c3)CC2CCO)n1 (configuration not stated) | inactive
48 | CN(C(=O)c1cccc([N+](=O)[O-])c1)c1ccccc1C(=O)NCc1ccccc1 | inactive
49 | [O-][n+]1ccc(OCc2ccccc2)cc1 | inactive
50 | COC(=O)c1ccc(Nc2ncnc3sccc23)cc1 | inactive
51 | COc1cc2c(cc1O)C(SC)=NC(C)(C)C2 | 15.1 (active)
52 | CS/C(=C\[N+](=O)[O-])Nc1ccc(C)cc1 | inactive
53 | CCCCCCCNC(=O)C1(CC2CC(c3cccc(Br)c3)=NO2)CCN(C(=O)c2cc(OCC)c(OCC)c(OCC)c2)CC1 (configuration not stated) | inactive
54 | Cc1cc(C)nc(SCC(=O)c2ccc(Cl)cc2)n1 | inactive
55 | O=C(/C=C/c1ccc(Cl)c([N+](=O)[O-])c1)c1cccnc1 | 11 (active)
56 | CCC1(C(=O)c2ccccc2)C(c2cccc([N+](=O)[O-])c2)C1(C(=O)OC)C(=O)OC (configuration not stated) | inactive
57 | S=c1[nH]nc(-c2cc(-c3ccccc3)n[nH]2)n1/N=C/c1c2ccccc2cc2ccccc12 | inactive
58 | COc1cc2c(cc1OC)C(/C=C/c1ccco1)=NCC2 | inactive
59 | C=CCOc1ccc(/C=C2/C(=O)ON=C2C)cc1OCC | 9.13 (active)
60 | COc1ccc(CC(=O)NC2CCSc3ccccc32)cc1OC (configuration not stated) | inactive
61 | O=C(O)C1C2CC2CN1C(=O)c1ccc(Cl)cc1Cl (configuration not stated) | inactive
62 | Nc1ccccc1SC(C[N+](=O)[O-])c1ccccc1 (configuration not stated) | 7 (active)
63 | CNc1nc(-c2ccccc2)cc(-c2ccccc2)n1 | inactive
64 | CCCCN1C(=S)NC[C@@H]1C(C)CC (some centres not stated) | inactive
65 | CCC(c1nnnn1Cc1ccccc1)N(Cc1cc2cc(OC)ccc2[nH]c1=O)CC1CCCO1 (configuration not stated) | inactive
66 | COc1ccc2oc(C(=O)OCC(=O)N(CC(C)C)c3c(N)n(Cc4ccccc4)c(=O)[nH]c3=O)c(C)c2c1 | inactive
67 | Cc1ccc(/C=C2\CCn3c2nc2cc(C(=O)O)ccc2c3=O)c(C)c1 | 6.23 (active)
